# PAFAH2 FP inh: inhibitors of human PAFAH2. Q99487. recombinant PAFAH2, FP-rhodamine activity probe, fluorescence polarization. inhibition, % at 3.39 µM. 340,000 tested, 0.99% active. AID 492956;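 active means inhibition above the mean over all tested compounds plus 3 SD, cut at about 30% in these data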;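 further: inhibitors block probe labeling of enzyme so polarization drops; 0% = enzyme with DMSO and 100% = wells lacking PAFAH2 protein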
# PAFAH1B3 inh: inhibitors of human PAFAH1B3. Q15102. recombinant PAFAH1B3, FP-rhodamine probe, fluorescence polarization. inhibition, % at 3.39 µM. 340,000 tested, 0.28% active;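 active means inhibition above the screen-wide average of all tested compounds plus 3 SD, cut at about 25% in these data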;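 further: 0% = enzyme with DMSO only and 100% = wells lacking PAFAH1B3 protein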
# Fam108B inh: counter-screen for RBBP9 inhibitors: inhibitors of mouse Fam108B | 300,000 tested, 0.33% active | inhibition, % at 9.51 µM | recombinant Fam108B, FP-Rh probe fluorescence polarization;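 active means inhibition above the screen mean inhibition plus 3 SD, computed separately per campaign, cut at about 18% in these data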;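 further: inhibitors lower polarization as less probe binds the enzyme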
# pPAFAH FP inh: inhibitors of human plasma PAF acetylhydrolase (pPAFAH) | 330,000 tested, 1.5% active | inhibition, % at 3.39 µM | AID 463082 | recombinant pPAFAH, FP-rhodamine probe fluorescence polarization;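 active means inhibition above the mean inhibition across the screen plus 3 SD, cut at about 25% in these data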;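 further: inhibitors block binding of the rhodamine activity-based probe so polarization drops; 0% = enzyme with DMSO and 100% = wells lacking pPAFAH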
# Target sequence (Q13093 whole entry, looked up): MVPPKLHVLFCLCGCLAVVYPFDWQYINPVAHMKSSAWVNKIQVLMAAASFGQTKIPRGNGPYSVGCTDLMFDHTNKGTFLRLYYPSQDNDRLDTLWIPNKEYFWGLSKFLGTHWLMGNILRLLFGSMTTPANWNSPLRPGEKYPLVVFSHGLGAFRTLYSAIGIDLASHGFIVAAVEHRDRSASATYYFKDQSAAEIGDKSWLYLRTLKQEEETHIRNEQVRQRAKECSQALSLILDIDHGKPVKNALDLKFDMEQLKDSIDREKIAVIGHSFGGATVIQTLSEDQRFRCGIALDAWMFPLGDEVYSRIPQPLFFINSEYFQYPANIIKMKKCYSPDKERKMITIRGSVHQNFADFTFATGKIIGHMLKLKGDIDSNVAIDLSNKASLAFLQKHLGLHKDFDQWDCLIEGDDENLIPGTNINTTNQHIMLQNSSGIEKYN
# PAFAH1B2 FP inh: PAFAH1B2 (human) inhibition; P68402; recombinant PAFAH1B2, FP-rhodamine activity probe, fluorescence polarization; inhibition, % at 3.39 µM; 340,000 tested, 1.2% active;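 active means inhibition above the mean of all tested compounds plus 3 SD, cut at about 24% in these data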;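 further: 0% = enzyme with DMSO and 100% = wells lacking PAFAH1B2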
# PME-1 inh: blocks human protein phosphatase methylesterase 1. recombinant PME-1, FP-Rh probe fluorescence polarization. inhibition, % at 5.9 µM. 320,000 tested, 0.53% active. AID 2130;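 active means inhibition above the campaign mean of all compounds plus 3 SD, cut at about 26% in these data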;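 further: competitive labeling of PME-1 active site by serine hydrolase directed probe; 0% = PME-1 with DMSO and 100% = wells lacking PME-1 enzyme; inhibitors block probe labeling so polarization falls and inhibition rises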
# The depositor's hits bear a star; / = no result shown. Rows were chosen to be rich in hits. Some 2.9% of all compounds tested hit in one or more screens of this group.
SMILES,PAFAH2 FP inh,PAFAH1B3 inh,Fam108B inh,pPAFAH FP inh,PAFAH1B2 FP inh,PME-1 inh
CC1=C(C(=O)OCC(Br)(Br)Br)C(c2cccc([N+](=O)[O-])c2)NC(=O)N1CCCC(=O)O (stereo not drawn),-2,-7,0,-3,92*,9
Cc1cc2[nH]c(=O)c(=O)[nH]c2cc1S(=O)(=O)NC1CCC(C)CC1 (stereo not drawn),-3,-1,-1,0,26*,1
Oc1ccc(C=NNc2nc3ccccc3s2)c(O)c1,19,25,/,/,17,/
O=C(Nc1ccc2c(c1)OCCO2)Nc1ccc2c(c1)OCO2,-3,7,3,6,5,14
COc1ccc(/C=C2\Oc3cc(OC(=O)N4CCOCC4)ccc3C2=O)cc1,12,7,2,27*,5,-1
COc1ccc(C(=O)O/N=C(\N)c2ccccc2)cc1OC,14,7,0,1,5,-4
COc1ccc2nc(NNC(=O)COc3ccccc3)sc2c1,8,0,-4,6,0,-4
CCCCNc1c(-c2cccc(-c3cc(C(C)=O)cs3)c2)nc2cc(C)ccn12,5,10,7,33*,7,10
O=C(O)c1ccc(S(=O)(=O)c2ccc3c(c2)C(=O)N(NC(=O)c2ccc(O)cc2)C3=O)cc1,2,4,0,0,4,1
O=C(CN1CCN(S(=O)(=O)c2ccc(Br)cc2)CC1)c1ccc(O)c(O)c1,14,1,-3,11,29*,3
COc1ccc(S(=O)(=O)Nc2ccc3c(c2)C(=O)N([C@H](C)CO)C[C@H](C)[C@@H](CN(C)S(=O)(=O)c2ccccc2)O3)cc1,-3,10,/,9,40*,/
CCOc1cc(OCC)cc(C(=O)O)c1,0,4,-1,9,6,5
Nc1c(C(=O)Nc2cccc(C(=O)O)c2)sc2nc3c(cc12)CCCC3,15,12,5,5,7,26*
Cc1cccc(NC2=C/C(=N/S(=O)(=O)c3cccs3)c3ccccc3C2=O)c1,14,64*,17,22,23,16
O=S(=O)(/N=C(/NS(=O)(=O)c1ccccc1)c1ccccc1)c1ccccc1,1,4,-1,1,28*,2
Nc1ccc(C(=O)N/N=C/c2cn(Cc3ccccc3F)c3ccccc23)cc1,-1,8,/,/,9,/
CCn1ncc(NC(=S)Nc2ccc(OC)c(OC)c2)c1C(N)=O,-7,14,-3,10,2,4
CCC(C)c1ccc(C(C)NC(=S)NCc2ccc(F)cc2)cc1 (stereo not drawn),-2,-5,-20,-1,24*,-14
COc1ccc2oc(C(=O)Nc3ccc(N4CCOCC4)cc3)c(C)c2c1,13,4,3,52*,3,2
COc1ccc(NC(=O)C2CCCCN2S(=O)(=O)c2ccc(F)cc2)cc1 (stereo not drawn),7,3,-3,6,-1,4
CC1CCCCC1NC(=O)COC(=O)c1ccccn1 (stereo not drawn),-5,1,-2,-3,0,-9
COc1cccc2c1O/C(=N\O)C(C(=O)Nc1cccc(C)c1C)C2 (stereo not drawn),4,5,/,/,2,/
CN(C)c1ccc(N/C=C/C(=O)c2ccco2)cc1,1,-3,0,28*,2,1
CCN(c1ccccc1)S(=O)(=O)c1ccc(Cl)c(NC(=O)COC(=O)c2ccc(O)cc2)c1,67*,1,1,34*,-3,3
CSc1ccccc1NC(=O)c1cnccn1,6,7,0,-2,2,0
SMILES,PAFAH2 FP inh,PAFAH1B3 inh,Fam108B inh,pPAFAH FP inh,PAFAH1B2 FP inh,PME-1 inh
Cc1ccc(NC(=O)COC(=O)c2ccc([N+](=O)[O-])s2)c(C)c1,39*,28*,3,11,16,0
COc1ccc(N2CCN(C(=O)CCNC(=O)c3ccc(C(C)(C)C)cc3)CC2)cc1,1,-2,-2,9,64*,0
O=C(NCCCO)Nc1ccc2nc(-c3ccco3)c(-c3ccco3)nc2c1,/,/,52*,62*,/,9
Cc1ccc(CCNC(=O)C2CCCN(S(=O)(=O)c3c(C)nn(C)c3C)C2)cc1 (stereo not drawn),-2,10,5,5,29*,1
COc1ccc(-n2c(Cn3nnc4ccccc43)n[nH]c2=S)cc1,6,0,12,-6,-2,7
CCc1c(O)nc(SCC(=O)NC(C)(C)C)n(-c2ccccc2)c1=O,0,1,5,5,6,0
O=C(CCNS(=O)(=O)c1ccccc1)OCc1nnc(-c2ccccc2)o1,2,3,-1,30*,2,3
C[C@@H](CSc1ccc(Br)cc1)CN1CC[C@H](NC(=O)OCc2ccccc2)CCC1=O,6,-7,/,8,23,/
CC(=O)c1ccc(NC(=O)COC(=O)c2ccccc2Sc2ccccc2C#N)cc1,8,8,-3,-1,0,-4
CCOC(=O)c1ccoc1CSCc1ccc(C(=O)OC)o1,-2,7,-1,6,2,0
Cc1ccc(S(=O)(=O)c2c(N)n(CCCO)c3nc4ccccc4nc23)cc1,9,23,3,-1,10,10
O=C(Cc1ccc(Cl)cc1)NC1CC1,2,1,-5,1,1,7
NS(=O)(=O)c1ccc(-c2ccc(/C=C3\SC(=S)N(C4CCS(=O)(=O)C4)C3=O)o2)cc1 (stereo not drawn),5,5,-1,25*,5,-5
CCC(c1ccccc1)c1nc(-c2ccccn2)no1 (stereo not drawn),2,10,0,-1,27*,1
COc1ccc(NS(=O)(=O)c2cc(NC(=O)c3ccccn3)ccc2OC)cc1Br,-3,10,/,-1,-3,/
Cc1cc(F)ccc1NC(=O)c1ccc(NS(=O)(=O)c2cc(C(C)(C)C)ccc2C)cc1,-23,-34,-18,25*,-10,-24
CCOC(=O)C1(CCCc2ccccc2)CCN(CCCn2cccn2)CC1,-3,-4,1,1,2,-6
N#CC1(NC(=O)COC(=O)c2cc(O)c3ccccc3c2O)CCCCC1,21,50*,9,13,16,13
O=C(O)CN1C(=O)/C(=C\c2ccccc2OCc2ccc(Cl)cc2Cl)SC1=S,29,5,-8,34*,15,8
CCOC(=O)c1cc2c(N)c(C(=O)c3ccc(Br)cc3)sc2[nH]c1=O,32*,12,5,10,32*,8
COc1ccc(S(=O)(=O)N2CCOCC2)cc1NC(=O)Cc1cccs1,7,4,/,0,9,2
Cc1cccc(Nc2nnc(SC/C(O)=C(\C#N)c3nc4ccccc4[nH]3)s2)c1C,11,9,6,28*,21,82*
O=C(O)Cc1sc(=O)[nH]c1O,-3,3,/,/,6,/
CCN(CCn1cccn1)C(=O)CC1C(=O)NCCN1Cc1cc(OC)cc(OC)c1 (stereo not drawn),-6,1,5,8,0,6

# Compound activity: PubChem, The Scripps Research Institute Molecular Screening Center
